Source: PubChem BioAssay AID1159580 (chemical genetic matrix, 2015)
“And” between values parts separate entries of the source, which are not always exact repeats. Equal values may be shown once. Out of some 5,500 compounds screened, about 2,000 (36%) were called active. Not shown: some 18% with an inconclusive outcome. Rule as the data show it: active = normalized growth mostly below about 0.91 (no sharp cut-off); inconclusive = no clear call, values can overlap the other calls; inactive = mostly above about 0.92. Some of the results follow.

Test: chemical genetic growth profiling, strain panel (AID 1159580);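 also: tested at 20 µM; growth read once vehicle control cultures reached saturation at 30 °C; 1 = growth at the plate median or of vehicle wells; lower values mean less growth of the strain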
Details: growth OD

Measured: normalized growth

Cc1cccc(C)c1NC1=NCCCS1
inactive: S. cerevisiae deletion strains, locus YJR075W, strain HOC1, hits give low values 1.03 | S. cerevisiae deletion strains, locus YKL009W, strain mrt4, hits give low values 0.968 | S. cerevisiae deletion strains, locus YKL068W, hits give low values 0.977 | S. cerevisiae deletion strains, locus YKL085W, strain MDH1 (second series), hits give low values 0.976 | S. cerevisiae deletion strains, locus YKL085W, strain MDH1, hits give low values 0.976 | S. cerevisiae deletion strains, locus YKL160W, strain elf1, hits give low values 1 | S. cerevisiae deletion strains, locus YKL190W, strain CNB1, hits give low values 1.01 | S. cerevisiae deletion strains, locus YKR001C, strain vps1, hits give low values 1 | S. cerevisiae deletion strains, locus YKR026C, strain gcn3, hits give low values 1 | S. cerevisiae deletion strains, locus YKR091W, strain srl3, hits give low values 1.01 | S. cerevisiae deletion strains, locus YLL001W, strain dnm1, hits give low values 0.959 | S. cerevisiae deletion strains, locus YLL026W, hits give low values 1 | S. cerevisiae deletion strains, locus YLL041C, strain sdh2, hits give low values 1.02 | S. cerevisiae deletion strains, locus YLR027C, strain aat2, hits give low values 1.01 | S. cerevisiae deletion strains, locus YLR039C, strain RIC1, hits give low values 0.997 | S. cerevisiae deletion strains, locus YLR058C, strain SHM2, hits give low values 0.996 | S. cerevisiae deletion strains, locus YLR102C, strain apc9, hits give low values 0.989 | S. cerevisiae deletion strains, locus YLR113W, strain HOG1, hits give low values 1.04 | S. cerevisiae deletion strains, locus YLR221C, strain rsa3, hits give low values 0.994 | S. cerevisiae deletion strains, locus YLR258W, strain gsy2, hits give low values 0.995 | S. cerevisiae deletion strains, locus YLR262C, strain YPT6 (second series), hits give low values 1.03 | S. cerevisiae deletion strains, locus YLR262C, strain YPT6, hits give low values 0.985 | S. cerevisiae deletion strains, locus YLR268W, strain sec22, hits give low values 0.978 | S. cerevisiae deletion strains, locus YLR320W, strain mms22, hits give low values 0.994 | S. cerevisiae deletion strains, locus YLR330W, strain CHS5, hits give low values 0.991 | S. cerevisiae deletion strains, locus YLR342W, strain FKS1 (second series), hits give low values 0.981 | S. cerevisiae deletion strains, locus YLR342W, strain FKS1, hits give low values 0.998 | S. cerevisiae deletion strains, locus YLR357W, strain rsc2, hits give low values 0.999 | S. cerevisiae deletion strains, locus YLR370C, strain arc18, hits give low values 1.03 | S. cerevisiae deletion strains, locus YLR371W, strain rom2, hits give low values 0.986 | S. cerevisiae deletion strains, locus YLR384C, strain iki3, hits give low values 0.993 | S. cerevisiae deletion strains, locus YLR418C, strain cdc73, hits give low values 0.986 | S. cerevisiae deletion strains, locus YML016C, strain PPZ1, hits give low values 0.998 | S. cerevisiae deletion strains, locus YML032C, strain rad52, hits give low values 0.998 | S. cerevisiae deletion strains, locus YML120C, strain ndi1, hits give low values 1.01 | S. cerevisiae deletion strains, locus YML124C, strain tub3, hits give low values 0.996 | S. cerevisiae deletion strains, locus YMR058W, strain fet3, hits give low values 1.02 | S. cerevisiae deletion strains, locus YMR078C, strain ctf18, hits give low values 0.98 | S. cerevisiae deletion strains, locus YMR125W, strain sto1, hits give low values 0.986 | S. cerevisiae deletion strains, locus YMR129W, hits give low values 1 | S. cerevisiae deletion strains, locus YMR205C, strain PFK2, hits give low values 1.01 | S. cerevisiae deletion strains, locus YMR223W, strain ubp8, hits give low values 0.969 | S. cerevisiae deletion strains, locus YMR231W, strain pep5, hits give low values 1 | S. cerevisiae deletion strains, locus YMR307W, strain GAS1, hits give low values 0.988 and 1 | S. cerevisiae deletion strains, locus YNL067W, strain RPL9B, hits give low values 1.04 | S. cerevisiae deletion strains, locus YNL071W, strain lat1, hits give low values 1.01 | S. cerevisiae deletion strains, locus YNL128W, strain TEP1, hits give low values 0.991 | S. cerevisiae deletion strains, locus YNL153C, strain GIM3, hits give low values 1.06 and 0.996 | S. cerevisiae deletion strains, locus YNL175C, strain NOP13, hits give low values 0.988 | S. cerevisiae deletion strains, locus YNL183C, strain NPR1, hits give low values 0.96 | S. cerevisiae deletion strains, locus YNL197C, strain WHI3, hits give low values 1.01 | S. cerevisiae deletion strains, locus YNL209W, strain ssb2, hits give low values 1.01 | S. cerevisiae deletion strains, locus YNL224C, strain SQS1, hits give low values 1 | S. cerevisiae deletion strains, locus YNL233W, strain BNI4, hits give low values 1.04 | S. cerevisiae deletion strains, locus YNL248C, strain rpa49, hits give low values 0.997 | S. cerevisiae deletion strains, locus YNL250W, strain rad50, hits give low values 0.926 | S. cerevisiae deletion strains, locus YNL271C, strain bni1, hits give low values 0.985 | S. cerevisiae deletion strains, locus YNL298W, strain CLA4, hits give low values 0.98 | S. cerevisiae deletion strains, locus YNL307C, strain MCK1, hits give low values 0.983 | S. cerevisiae deletion strains, locus YNL322C, strain KRE1 (second series), hits give low values 1.01 | S. cerevisiae deletion strains, locus YNL322C, strain KRE1, hits give low values 1.01 | S. cerevisiae deletion strains, locus YNR049C, strain mso1, hits give low values 0.999 | S. cerevisiae deletion strains, locus YNR052C, strain pop2, hits give low values 0.974 | S. cerevisiae deletion strains, locus YOL006C, strain TOP1, hits give low values 1.08 | S. cerevisiae deletion strains, locus YOL012C, strain htz1 1.34 | S. cerevisiae deletion strains, locus YOL147C, strain pex11, hits give low values 0.984 | S. cerevisiae deletion strains, locus YOR001W, strain rrp6, hits give low values 1.02 | S. cerevisiae deletion strains, locus YOR061W, strain CKA2, hits give low values 1 | S. cerevisiae deletion strains, locus YOR069W, strain VPS5, hits give low values 0.99 | S. cerevisiae deletion strains, locus YOR070C, strain gyp1, hits give low values 1.01 | S. cerevisiae deletion strains, locus YOR080W, strain dia2, hits give low values 0.999 | S. cerevisiae deletion strains, locus YOR083W, strain WHI5 (second series), hits give low values 0.998 | S. cerevisiae deletion strains, locus YOR083W, strain WHI5, hits give low values 1 | S. cerevisiae deletion strains, locus YOR106W, strain vam3, hits give low values 1.04 | S. cerevisiae deletion strains, locus YOR136W, strain idh2, hits give low values 0.995 | S. cerevisiae deletion strains, locus YOR144C, strain elg1, hits give low values 0.994 | S. cerevisiae deletion strains, locus YOR184W, strain ser1, hits give low values 0.976 | S. cerevisiae deletion strains, locus YOR231W, strain MKK1, hits give low values 1.02 | S. cerevisiae deletion strains, locus YOR265W, strain rbl2, hits give low values 1.01 | S. cerevisiae deletion strains, locus YOR270C, strain vph1, hits give low values 1.03 | S. cerevisiae deletion strains, locus YOR290C, strain snf2, hits give low values 1.01 | S. cerevisiae deletion strains, locus YOR316C, strain cot1, hits give low values 0.99 | S. cerevisiae deletion strains, locus YPL051W, strain arl3, hits give low values 0.999 | S. cerevisiae deletion strains, locus YPL055C, strain LGE1, hits give low values 1.1 | S. cerevisiae deletion strains, locus YPL078C, strain atp4, hits give low values 1.02 | S. cerevisiae deletion strains, locus YPL106C, strain sse1, hits give low values 1.01 | S. cerevisiae deletion strains, locus YPL240C, strain hsp82, hits give low values 0.999 | S. cerevisiae deletion strains, locus YPL241C, strain CIN2, hits give low values 1.01 | S. cerevisiae deletion strains, locus YPL256C, strain CLN2, hits give low values 1.04 | S. cerevisiae deletion strains, locus YPR119W, strain clb2, hits give low values 0.985 | S. cerevisiae deletion strains, locus YPR141C, strain kar3, hits give low values 0.982 | S. cerevisiae deletion strains, locus YPR163C, strain tif3, hits give low values 0.979 | S. cerevisiae deletion strains, locus YPR167C, strain met16, hits give low values 0.992 | S. cerevisiae deletion strains, strain wtn01, hits give low values 0.973 | S. cerevisiae strains, strain wild type, hits give low values 1
